Assay outcomes (PubChem BioAssay)
RmlC RmlD mix – RmlC and RmlD coupled enzyme inhibitors, primary screen, biochemical, 384-well, compound mixtures, retest | inhibition, % at 5.5 µM | AID 1532, 2009 | RmlC/RmlD coupled enzyme inhibition, 384-well mixture HTS | actives 0.39% (n = 110,000); in the data active = inhibition above about 30%, passing the limit was not always enough; inconclusive = no clear call, values can overlap the other calls
HIV RNase H inh-1 – HIV-1 RT RNase H inhibitors, primary screen, biochemical, fluorescence; Gag-Pol polyprotein (Human immunodeficiency virus type 1 group M subtype B (isolate …; RT-RNase H RNA/DNA duplex cleavage; inhibition, % at 10 µM; actives 1.9% (n = 65,000); AID 565, 2006; in the data active = inhibition above about 50%
HIV RNase H inh-2 – HIV-1 RT RNase H inhibitors, retest, confirmation, biochemical; shares compounds with HIV RNase H inh-1; Recombinant RT RNase H, fluorescent RNA/DNA duplex cleavage; inhibition, % at 10 µM; actives 39% (n = 1,000); in the data active = inhibition above about 48%; inconclusive = no clear call, values can overlap the other calls
Numbers without * were called inactive; ? = inconclusive; . = no result given. The sample as a whole holds a higher share of hits than the screen did.

SMILES | RmlC RmlD mix | HIV RNase H inh-1 | HIV RNase H inh-2
COc1ccccc1-c1nnc(SCC(=O)Nc2ccc(S(N)(=O)=O)cc2)n1C | -11.1 | . | .
CC(C)(C)c1ccc(C(=O)N2CCC(=O)N(C(CO)Cc3ccccc3)CC2)cc1 (stereo unspecified) | 9.4 | . | .
O=C(NCCCCc1ccccc1)C1CC(c2ccccc2C(F)(F)F)=NO1 (stereo unspecified) | 4.5 | . | .
Cc1cccc(NC(=O)c2ccccc2Br)n1 | 6.8 | 63.2* | 20.3
CCOC(=O)c1c(C)nc2sc(C(N)=O)c(N)c2c1-c1ccc(OC)cc1 | -2.1 | . | .
COC(=O)Nc1nnc(-c2ccncc2)s1 | 10.9 | 66.8* | ?
CCOC(=O)c1c(C)[nH]c(C(=O)COC(=O)C(C)N2C(=O)C3CCCCC3C2=O)c1C (stereo unspecified) | -8.7 | . | .
COC(=O)c1cc(-c2c(C)oc3cc(OC(C)C)ccc3c2=O)c(C)o1 | -1.1 | -11.3 | .
COC(=O)C1=C(C(=O)c2ccccc2)C(c2cccs2)n2nnnc2N1 (stereo unspecified) | 11.1 | -0.9 | .
CCOC(=O)c1c(C)[nH]c(C(=O)CSc2nnc(CC(C)c3ccccc3)o2)c1C (stereo unspecified) | -4.1 | 71.9* | ?
N#CC1=C(N)N2C(=C(C#N)C1c1ccccc1)Sc1ccccc12 (stereo unspecified) | -7.7 | 1.8 | .
CCNc1cc2n(c(=O)n1)CCc1cc(OC)c(OC)cc1-2 | 17.3 | -15.8 | .
COc1ccc(-c2oc3ccc(-c4cc(OC)c(OC)c(OC)c4)cc3c2-c2ccc(OC)cc2)cc1 | -56.1 | . | .
COc1cc(C(=O)Nc2sc3c(c2C(=O)NCc2ccco2)CCCC3)cc(OC)c1OC | -13.2 | . | .
Cc1cc(-c2nn3c(-c4ccccc4)nnc3s2)c2ccccc2n1 | -9.8 | 82.1* | 62.7*
Cc1ccccc1OCC(O)Cn1c(SC(C)C)nc2c1c(=O)[nH]c(=O)n2C (stereo unspecified) | -9.0 | 66.7* | -9.1
O=C(Nc1cc(N2CCOCC2)ncn1)Nc1cccc2ccccc12 | -2.5 | -1.8 | .
COc1ccccc1N(C(C)=O)c1nc(C)cc(C)c1C#N | 5.2 | . | .
CCCCn1c(=O)c(C(=O)c2ccccc2)nc2ccccc21 | 2.0 | . | .
CCOC(=O)c1cccc(NC(=O)CN(c2ccc(C)cc2)S(=O)(=O)c2c(C)n[nH]c2C)c1 | 36.5 | 9.7 | .
COc1ccccc1NC(=O)c1nc[nH]c1C(=O)Nc1ccccc1OC | -5.4 | 82.9* | 41.5
COc1cc(CO)cc(Br)c1OCc1cccnc1 | 16.5 | -12.9 | .
COC(=O)c1sc(N2C(=O)c3oc4ccccc4c(=O)c3C2c2cccs2)nc1C (stereo unspecified) | -6.8 | 92.5* | 56.6*
Cc1cc(C)c2c(N)c(S(=O)c3ccc(C(C)(C)C)cc3)sc2n1 (stereo unspecified) | 9.1 | . | .
CCOC(=O)C1=C(C)N=c2s/c(=C\c3ccncc3)c(=O)n2C1c1ccc2c(c1)OCO2 (stereo unspecified) | 1.6 | 19.7 | .
SMILES | RmlC RmlD mix | HIV RNase H inh-1 | HIV RNase H inh-2
Cn1c(N)c(C#N)c2c(c1=S)CSC(C)(C)C2 | 6.5 | 18.5 | .
CCCc1cc(=O)[nH]c(/N=C(/NC(=O)c2ccccc2)Nc2ccc3c(c2)OCCO3)n1 | 9.4 | 60.5* | 48.5
O=C(O)C1=C[C@H](c2ccc(F)cc2)C[C@H](OCCCCO)O1 | 2.3 | . | .
Cc1ccc(NC(=O)CSCC(=O)N2c3ccccc3CCc3ccccc32)cc1 | -0.1 | . | .
O=C(COc1ccccc1Br)N1CCN(c2ccccc2)CC1 | 13.6 | . | .
O=C(Nc1cccc(Cl)c1)Nc1cccc(Cl)c1 | -14.2 | . | .
Cc1oc(C(=O)O)cc1CSCc1ccoc1C(=O)O | 4.6 | 24.0 | .
O=C1CN(C(=O)COC(=O)c2ccccc2NCc2ccco2)c2ccccc2N1 | -73.8 | . | .
CCCc1cc(-n2cnc3ccccc32)n2c(nc3ccccc32)c1C#N | 11.6 | . | .
Cc1nn(CCC#N)c2c1P(=S)(N1CCCC1)OC(c1ccc(F)cc1)=N2 (stereo unspecified) | -1.3 | 91.4* | 71.5*
Cc1noc(C)c1CSc1nc2sc(C)c(C)c2c(=O)n1C1CCCC1 | -6.1 | -4.8 | .
COc1ccccc1N(O)C1CC(=O)N(c2ccc(Br)cc2)C1=O (stereo unspecified) | -12.7 | 67.7* | 25.4
CCOC(=O)c1sc(NC(C)=O)c(C(=O)OCC)c1C | 6.7 | -3.5 | .
C[N+]1(C)CCCC(OC(=O)C(O)(c2ccccc2)c2ccccc2)C1 (stereo unspecified) | -15.1 | . | .
O=C(NCc1ccco1)c1cccnc1-c1nc2ccccc2s1 | . | 85.4* | 63.0*
CCCCNC(=S)NNC(=O)c1nn(C)cc1Cl | -6.3 | . | .
Cc1cc(=O)oc2c(CN3CCN(C)CC3)c(O)c(Cl)cc12 | . | 2.8 | .
CCc1nc(SCC(=O)O)c(C#N)cc1C | -2.1 | . | .
C=CCn1c(SCC(=O)c2ccc(O)c(O)c2)nnc1-c1ccccc1OC | 3.4 | 84.6* | 62.2*
C=CCNC(=O)c1onc(CSc2cccc(OC)c2)c1C(=O)NCC=C | -4.7 | . | .
c1ccc(-c2nnc(C3CC(c4ccncc4)=NO3)o2)cc1 (stereo unspecified) | -11.7 | . | .
CCN(CC)S(=O)(=O)c1ccc2oc(SCC3CN=C(c4ccc(OC)cc4)S3)nc2c1 (stereo unspecified) | 5.5 | 58.6* | 6.2
O=C(c1cccs1)N(Cc1ccccn1)Cc1ccco1 | -3.7 | -1.5 | .
CCOC(=O)CS(=O)(=O)c1nc(-c2ccccc2)cc(C(F)(F)F)n1 | 7.9 | 20.0 | .
CCN(CC(=O)N1CCCCCC1)S(=O)(=O)c1ccc(Cl)cc1 | -0.9 | -1.1 | .
SMILES | RmlC RmlD mix | HIV RNase H inh-1 | HIV RNase H inh-2
COC(=O)c1sc(NC(C)=O)c(C(=O)OC)c1C | 0.7 | 57.7* | 0.0
COC(=O)c1ccc(NCCc2csc(-c3ccc(C)cc3)n2)c([N+](=O)[O-])c1 | 2.2 | . | .
CCOc1ccc(N2CC(C(=O)Nc3ccccc3N3CCOCC3)CC2=O)cc1 (stereo unspecified) | -6.8 | . | .
OCCN1CCN(C(c2cccs2)c2ccc3cccnc3c2O)CC1 (stereo unspecified) | -9.1 | 72.4* | 8.9
CC(C)CC(CO)N1CCN(C(=O)c2ccc(Cl)cc2)CCC1=O (stereo unspecified) | -10.3 | . | .
C/C=C/Cn1c(N2CCCCCC2)nc2c1c(=O)[nH]c(=O)n2C | . | 87.2* | 39.9
COc1cc(-c2cc(C(=O)O)c3cc4c(cc3n2)OCCO4)cc(OC)c1OC | 6.3 | . | .
CCN(CC)c1ccc(C=N/C(C#N)=C(\N)C#N)cc1 | 13.7 | 80.1* | 45.4
Nc1ncnc2c1nc(Sc1ccc(Cl)cc1)n2[C@@H]1O[C@@H]2COP(=O)(O)O[C@H]2[C@H]1O | 6.5 | . | .
O=C(CCCSc1nnnn1-c1cccc2ccccc12)c1ccc(F)cc1 | 4.7 | . | .
CCCC[n+]1cc(/N=C(\[O-])OC)on1 | -3.8 | 83.9* | 7.8
COc1ccc(Cl)cc1NC(=S)N1CCN(C(=O)c2ccco2)CC1 | 4.8 | . | .
CC1CCN(C(=O)CCCOc2ccc(Cl)cc2)CC1 | 7.6 | . | .
CCSc1nc2c(c(=O)[nH]c(=O)n2C)n1CC(O)COc1ccccc1C (stereo unspecified) | 6.3 | 75.7* | 37.1
